# Bioassay records: PubChem, several laboratories
# Hits are enriched below; roughly 4.3% of the tested compounds scored in any of these assays.
# AF4-AF9 inh – inhibitors of human MLL-AF4/AF9 interaction; P42568; 350,000 compounds, 0.47% hits; inhibition, % at 10 µM; AID 651704; AlphaScreen, biotin-AF4 peptide binding to FLAG-AF9;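 active = every replicate reaching a set inhibition limit, whatever the replicate mean, cut at about 25% in these data; inconclusive = mean inhibition reaches that limit but some replicates miss it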;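 note: 0% = plate neutral control median and 100% = total signal loss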
# FGF22 binding – binders of recombinant human FGF22 by thermal shift | Q9HCT0 | SYPRO orange fluorescence; percent of sucrose octasulfate shift, DMSO zero | 340,000 compounds, 1.5% hits | activity (Tm shift, normalised), % at 9.99 µM;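 active = mean Tm shift, scaled 0 neutral to 100 positive control, at about 1.3% or above, every replicate too, limit read from the data; inconclusive = no clear call, values can overlap the other calls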
# Target sequence (Q9HCT0 whole entry, looked up): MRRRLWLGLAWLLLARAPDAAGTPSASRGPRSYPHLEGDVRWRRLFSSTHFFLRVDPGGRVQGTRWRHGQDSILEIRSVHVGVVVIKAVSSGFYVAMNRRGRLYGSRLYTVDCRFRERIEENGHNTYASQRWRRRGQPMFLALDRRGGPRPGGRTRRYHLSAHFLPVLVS
# SMARCA2 act – activators of SMARCA2 function; MG213 cells, MMTV-luciferase reporter, dexamethasone, overnight; activation, % at 9.1 µM; 370,000 compounds, 1% hits; AID 652017; in the data active = activation above about 7.8%;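 note: 0% = vehicle wells and 100% = reference activator wells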
# MITF act – activators of MITF-driven TRPM1 promoter activity in SK-MEL-5 cells | SK-MEL-5 TRPM1-promoter luciferase, 24 h; % of positive control, neutral wells = 0 | AID 588334 | 300,000 compounds, 0.75% hits | activation, % at 12.5 µM;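 active = mean activation of at least 80% with every replicate also reaching 80%; inconclusive = mean reaches 80% but some replicate falls short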;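 note: 0% = neutral control wells and 100% = parthenolide positive control wells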
# Wnt act – activators of Wnt/beta-catenin signaling | Wnt/beta-catenin reporter cell assay, activator, plate reader | activation, % at 9.35 µM | 300,000 compounds, 1.2% hits; in the data active = activation above about 30%, passing the limit was not always enough; inconclusive = no clear call, values can overlap the other calls;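 note: 0% = neutral control wells and 100% = positive control wells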
# esBAF inh – SWI/SNF esBAF complex inhibition. mouse ES cells, Bmi1-luciferase knock-in reporter, 24 h; 100% = twice the neutral-well signal. reporter increase, % at 12.5 µM. 350,000 compounds, 2% hits. AID 602393; in the data active = activation above about 40%; inconclusive = no clear call, values can overlap the other calls;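 note: 0% = median of the plate's neutral control wells and 100% = double that signal; a rise in the Bmi1 reporter signal indicates esBAF inhibition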
# * = called active by the depositor; ? = inconclusive; · = no result given.
SMILES,AF4-AF9 inh,FGF22 binding,SMARCA2 act,MITF act,Wnt act,esBAF inh
CCOC(=O)C1(Cc2cccc(Cl)c2)CCCN(C(=O)C2CC2)C1 (stereo unspecified),-4.6,43.0*,1.1,13.9,1.9,1.9
CN(C)c1ccc(C(=O)/C=C/c2cccnc2)cc1,-2.4,-0.3,2.1,2.1,-0.9,63.0*
Cc1ccc2nc(-c3ccc(Cl)cc3)c(Cc3ccsc3)n2c1,1.6,-0.3,7.8*,·,7.3,·
O=C(O)c1ccccn1,-4.4,-0.1,-0.2,2.2,-4.0,-11.9
Nc1ccc2ccccc2c1N=Nc1ccccc1,36.5*,0.1,6.5,-10.7,14.5,43.5*
C[C@@H]1CN([C@@H](C)CO)C(=O)c2cc(C3=CCCC3)cnc2O[C@@H]1CN(C)S(=O)(=O)c1cn(C)cn1,-7.5,0.0,·,·,·,-4.0
O=C(c1ccc(Cl)cc1Cl)N1CCOCC1,-2.9,-0.1,1.8,10.4,-2.6,-2.9
CC(=O)Oc1ccc(C)cc1-n1nc2ccccc2n1,·,·,4.7,·,77.5*,39.7
C[C@@H]1CN([C@H](C)CO)C(=O)Cc2cc(NC(=O)Cc3cn(C)c4ccccc34)ccc2O[C@H]1CN(C)CC1CCCCC1,4.6,-0.2,·,·,·,4.0
C[C@H](CO)N1C[C@H](C)[C@H](CN(C)C)Oc2ncc(C#CC(C)(C)O)cc2C1=O,-2.8,-0.5,·,·,·,-9.2
CC(=O)c1cccc(NC(=O)c2cc3ccccn3n2)c1,-4.8,-0.1,2.9,·,?,54.0*
Cc1cccc(C(=O)O/N=C(\N)c2ccc(Br)cc2)c1,·,·,2.0,21.4,·,·
COc1ccc(-c2cn(Cc3ccc(C(N)=O)cc3)c(-c3ccncc3)n2)cc1,2.6,-0.3,3.3,106.1*,47.0*,76.5*
Cn1nnnc1SCC(=O)Nc1ncc(C(F)(F)F)cc1Cl,0.8,43.5*,4.2,-4.7,-4.2,-4.5
O=C(c1cccnc1)N1CC[C@@H]2[C@H](CO)Nc3ccc(-c4ccccc4)cc3[C@@H]21,3.8,0.1,·,·,·,4.7
O=C(CCc1nnc(C2(c3ccc(Cl)cc3)CCC2)o1)NC1CC1,-0.8,43.6*,-3.1,15.0,0.9,·
COCC1CCN(C(=O)c2cc(COc3cc(C)c(Cl)c(C)c3)on2)C1 (stereo unspecified),-2.5,-0.1,2.9,73.4,20.1,64.4*
O=C(COC(=O)CSCc1ccccc1)NCc1ccccc1,-1.1,43.4*,-0.1,8.3,-1.2,·
Cc1occc1C(=O)N/N=C/C=C/c1ccc(N(C)C)cc1,5.8,-0.6,7.6,48.0,10.7,61.5*
O=C(Nc1ccccc1)OCCOc1ccccc1Br,-2.4,-0.2,0.0,·,21.6,45.3*
Cc1noc(C)c1NC(=O)N(C)C[C@@H]1Oc2ncc(C#CC3CCCC3)cc2C(=O)N([C@H](C)CO)C[C@H]1C,-2.8,0.0,·,·,·,-0.5
Cc1ccc(S(=O)(=O)Nc2cccc3c2O[C@@H](CN(C)Cc2ccc(C(=O)O)cc2)[C@H](C)CN([C@@H](C)CO)C3=O)cc1,-1.9,-0.4,·,·,·,5.5
COc1ccccc1OCCNC(=O)CNC(=O)c1ccc2c(c1)OCO2,4.0,0.0,-2.2,-0.6,0.2,-1.6
CCCCc1ccc(NC(=S)N2CCN(c3ncccn3)CC2)cc1,-1.1,43.0*,-3.0,-6.1,-0.8,-0.8
C[C@H]1CN([C@@H](C)CO)S(=O)(=O)c2ccc(C#CC(C)(C)O)cc2O[C@@H]1CN(C)C(=O)CC1CC1,-2.0,0.0,·,·,·,3.6
SMILES,AF4-AF9 inh,FGF22 binding,SMARCA2 act,MITF act,Wnt act,esBAF inh
CCCCCCCCN1C(=O)[C@@H](CC(=O)NCc2ccc(OC)c(OC)c2)C[C@@]2(C(=O)OC)C1=C[C@H](C(C)(C)C)O[C@@H]2C,2.1,-0.4,-8.1,·,-15.5,·
COCCCN1C(=O)[C@H](CC(=O)N2CCC(c3ccccc3)CC2)[C@]2(C(=O)OC)CCCCC=C12,·,·,-3.9,·,·,·
CC1(C)Cc2nc3sc4c(NCCO)ncnc4c3cc2CS1,·,0.0,1.9,17.2,8.6,16.5
O=C(Nc1ccon1)c1ccc(OC2CCCC2)cc1,·,·,0.1,?,46.2*,·
Cc1ccc(-n2cc(-c3ccccc3)[nH]c2=O)cc1F,·,·,3.5,113.0*,-0.3,50.3*
O=C(c1ccc2ccccc2c1)N1CCc2ccccc21,-0.6,-0.2,3.0,46.6,-1.2,64.4*
Nc1nc2c(ncn2[C@@H]2O[C@H](C(=O)N[C@H](Cc3ccccc3)C(=O)NCc3ccccc3)[C@@H](O)[C@H]2O)c(=O)[nH]1,·,0.0,-0.5,·,1.2,·
C[C@@H]1CN([C@H](C)CO)C(=O)c2cc(N(C)C)ccc2O[C@@H]1CN(C)S(=O)(=O)c1ccc(Cl)cc1,0.3,-0.7,·,·,·,3.6
C[C@@H]1CN([C@@H](C)CO)C(=O)c2ccccc2-c2ccccc2CO[C@H]1CN(C)C(=O)Nc1cccc(Cl)c1Cl,-1.6,·,·,·,·,·
O=C(/C=C/Nc1cccc(F)c1)c1ccco1,·,·,5.3,92.5*,·,44.5*
CCOc1ccc(S(=O)(=O)N2CCN(C)CC2)c(C)c1C,·,·,0.7,-2.7,-2.3,2.5
COc1cccc(/C(C)=N/N=C(\C)c2cccc(OC)c2)c1,3.8,-0.3,1.0,·,10.7,70.5*
CCOC(=O)C1=C(O)/C(=C/c2ccc(OCC(=O)O)c(OC)c2)SC1=Nc1ccc(OCC)cc1,-0.4,0.0,1.9,1.7,-6.9,·
O=c1nc(/C=C/c2ccc(O)c(O)c2)oc2ccccc12,·,·,·,81.6*,·,-10.5
Cn1[nH]c(C(F)(F)F)c(C=Nc2ccc(Cl)cc2)c1=O,1.4,42.8,1.6,-6.6,-1.5,5.5
CCCc1cn(-c2ccc3c(c2)[C@]2(CC(=O)N(C)C2c2ccccc2)C(=O)N3CC(C)C)nn1 (stereo partly specified),·,·,1.1,·,·,·
COc1ccc(-c2ccc3c(c2)[C@H]2[C@H](CCN2C(=O)C2CCCC2)[C@H](CO)N3C)cc1,25.7*,·,·,·,·,·
COc1ccc(C(=O)Nc2cc(OC)nc(OC)n2)cc1,·,·,7.6,91.5*,·,23.5
C/C=C/c1ccc([C@H]2[C@@H](CO)N3C(=O)CN(S(=O)(=O)c4ccccc4)C[C@@H]23)cc1,1.8,·,·,·,·,·
O=C(Nc1nc2ccccc2[nH]1)c1cccs1,0.3,0.0,4.1,61.9,45.8*,-5.8
Nn1c(COc2cccc(Cl)c2)nc2ccccc2c1=O,·,·,1.8,52.2,·,44.5*
O=C1c2ccccc2S(=O)(=O)N1CC(O)COc1ccc(Cl)cc1 (stereo unspecified),·,·,-4.7,9.1,·,-9.3
COc1ccccc1NC(=O)N(C)C[C@H]1Oc2ncc(Br)cc2C(=O)N([C@@H](C)CO)C[C@@H]1C,-1.1,-0.1,·,·,·,1.7
Nc1nc(-c2ccc(Oc3ccccc3)cc2)cs1,4.0,-0.1,3.9,·,8.6,67.9*
